# Bioassay records as filed in PubChem BioAssay.
# This is a sample that favours compounds with a hit; in the whole collection about 12% have one here.
# BAZ2B inh: BAZ2B (human) inhibition; Q9UIF8; AlphaScreen BAZ2B-H3K14Ac peptide displacement; Potency, µM (top dose mostly 114 µM), for inactives: top-dose activity change, negative = inhibition, usual class: inhibitors; hit rate 4.4% among 360,000; AID 504333; also: % is scaled to controls: 0 for no effect and ±100 for the full control effect; nearly all actives have a fitted effect of over 60% in size
#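 AlphaScreen luminescence quantifies BAZ2B engagement of H3K14Ac peptide; the protein and biotinylated peptide are both at 50 nM final, buffer PBS pH 7.4 with 0.01% Tween-20, all steps at room temperature.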
# G9a inh: G9a (human) methyltransferase inhibition; Q96KQ7; G9a H3K9 monomethylation, AlphaScreen, 2 h; Potency, µM (highest dose often 102 µM), without a hit: at the top dose activity, negative = inhibition, most hits filed as inhibitors; hit rate 8.8% among 350,000; AID 504332; also: % is scaled to controls: 0 for no effect and ±100 for the full control effect; nearly all actives have a fitted effect of over 75% in size
#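 Signal arises when biotinylated H3K9 peptide, once monomethylated, bridges streptavidin donor and antibody-captured acceptor beads. Enzyme at 20 nM was preincubated 15 min with test compounds; peptide 500 nM and SAM 20 uM then reacted for 2 h.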
# HP1b binding inh: blocks HP1-beta chromodomain binding to methylated histone tails. hit rate 0.56% among 390,000. Potency, µM (highest dose often 114 µM), without a hit: at the top dose activity change, negative = inhibition, most hits filed as inhibitors. AID 540317. P83916. AlphaScreen HP1-beta / biotin-H3K9me3 peptide binding; also: nearly all actives have a fitted effect of over 70% in size
#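 HP1-beta protein (50 nM final) preincubated 30 min at room temperature with biotinylated H3(1-18)K9me3 peptide (50 nM) in PBS pH 7.4, 0.01% Tween-20, then compound added for 30 min. AlphaScreen streptavidin donor/nickel chelate acceptor beads (10 ug/mL final), 30 min dark, luminescence read.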
# L3MBTL1 inh: L3MBTL1 (human) inhibition. hit rate 0.66% among 230,000. AlphaScreen L3MBTL1–H3K9me1 peptide binding. Potency, µM (top dose mostly 57.1 µM), for inactives: top-dose activity, negative = inhibition, actives largely listed as inhibitors; also: % is scaled to controls: 0 for no effect and ±100 for the full control effect; nearly all actives have a fitted effect of over 60% in size
#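 AlphaScreen proximity signal between nickel-chelate acceptor and streptavidin donor beads (final 10 ug/mL) reports binding of 50 nM L3MBTL1 to 75 nM biotin-H3 K9me1 peptide; complex incubated with compounds 30 min at room temperature; cefsulodin titration as control.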
# JMJD2A Tudor inh: JMJD2A Tudor domain (human) inhibition | Potency, µM (titrated, usually from 114 µM), without a hit: top-dose activity change, negative = inhibition, hits mostly inhibitors | hit rate 4.4% among 390,000 | AlphaScreen JMJD2A-Tudor / H3K4me3 peptide binding | O75164; also: % is scaled to controls: 0 for no effect and ±100 for the full control effect; nearly all actives have a fitted effect of over 50% in size
# Sfp inh: blocks B. subtilis Sfp PPTase activity | Q9F4F7 | Biochemical Sfp PPTase activity, qHTS | Potency, µM, for inactives: largest response in the series, negative = inhibition, actives largely listed as inhibitors | hit rate 3.5% among 310,000 | AID 1490;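 also: the enzyme is Sfp with the accession as filed and its product quenches rhodamine fluorescence; 0% = enzyme reaction without inhibitor and -100% = no enzyme wells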
#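 Reaction rates are the 30-min fluorescence difference (ex 525, em 598 nm) in wells containing 15 nM Sfp, 5 uM rhodamine-CoA and 12.5 uM BHQ-2-YbbR at pH 7.6 with 10 mM MgCl2.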
# Numbers without * were called inactive; u = inconclusive; x = no result given; [ ] = dose if it differs, or a comment. Calls follow the shape of the dose curve; as a rule, active = well fitted curve in the direction sought with a large enough effect; inconclusive = small, poorly fitted or top-dose-only effect, or another doubt; inactive = no such curve, though single readings can be large; an effect the other way counts as inactive or inconclusive. Potency is read from the fitted curve at half-maximal effect.
SMILES,BAZ2B inh,G9a inh,HP1b binding inh,L3MBTL1 inh,JMJD2A Tudor inh,Sfp inh
CCOC(=O)CC(=O)CSc1ccc2nnc(-c3cccc(F)c3)n2n1,-3.4%,-30.1%,11.5%,-0.8%,-1.3%,-3.2%
O=C(NCCCc1ccccc1)C(=O)NCC1OCCN1S(=O)(=O)c1ccc(F)cc1 (stereo not given),-24.4%,21.2%,22.1%,x,-5.5%,8.9%
Cc1sc(-c2ccccn2)nc1OC(=O)c1ccc(Cl)cc1,0.9%,u,-3.2%,9.7%,25.1µM*,-18.7%
CN(C)c1ccc(NC(=O)CCCCCn2nnc3ccccc3c2=O)cc1,-19.8%,50.1µM*,16.2%,x,-24.8%,7.3%
O=[N+]([O-])c1ccc(-[n+]2nc(-c3ccccc3)nn2-c2ccccc2)cc1,-5.5%,-20.0%,11.3%,u,-11.6%,12.5%
CC1(O)CC(C)(C)C(C#N)C(=O)N1 (stereo not given),x,x,11.5%[57 µM],x,-15.9%,x
CCOC(=O)c1cnc(SCc2nc(N)nc(Nc3ccc(C)cc3)n2)nc1N,-10.9%,17.8µM*,55.5%,12.1%[11.4 µM],-15.1%[11.4 µM],3.6%
Cc1ccc(C(C)C)c(OCCCNCc2cccnc2)c1,-34.4%,50.1µM*,30.3%,-0.2%,-7.0%,-11.2%
Cc1ccc2[nH]c(=O)c(C(c3nnnn3CC3CCCO3)N3CCCc4ccccc43)cc2c1 (stereo not given),u,50.1µM*,-11.6%,-2.8%,u,44.7µM*
C=CCOC(=O)N[C@H](c1ccco1)C(C(C)=O)C(C)=O,x,x,x,x,x,-19.6%
c1ccc(-c2cnnc(N3CCOCC3)n2)cc1,-7.1%,-9.6%[59 µM],20.9%,-8.0%,-0.7%,-1.3%
C(=C\c1ccccc1)/CSc1nnc(-c2cnccn2)n1Cc1ccco1,-34.3%,10µM*,6.1%,-8.0%,u,35.5µM*
Fc1cccc(/C=C2\CCCC3=C2NC(=S)NC3c2cccc(F)c2)c1 (stereo not given),u,x,2.5%,-23.0%,u,u
CCc1nn(CC(=O)NC(C)c2ccccc2)c(=O)c2cc3sccc3n12 (stereo not given),-16.0%,14.5%[59 µM],59.7%,x,-10.9%,x
Cc1cc(C)c(C#N)c(SCSCc2ccccc2)n1,117.4%,160.7%,190.2%,x,156.2%,20µM*
CCN(CCCNC(=O)c1cc2c(=O)n(C)c3ccccc3c2s1)Cc1ccccc1,x,u,8.4%,x,-26.7%,x
COC(=O)CSc1nnc(NC(=O)C2CC(=O)N(c3ccc(F)cc3)C2)s1 (stereo not given),1.4%,39.8µM*,19.7%,x,-28.5%,-21.9%
O=C(O)/C=C/C(=O)Nc1ccccc1-c1ccccc1NC(=O)/C=C/C(=O)O,-1.4%,10µM*,33.4%,-13.0%,79.4µM*,7.94µM*
O=C(C1CCN(Cc2cn[nH]c2-c2ccc(F)cc2F)CC1)N1CCOCC1,-2.4%,-48.5%,27.7%,2.9%,-11.3%,13.0%
COc1cc(S(N)(=O)=O)c(OC)cc1N,-26.6%,0.1%,29.9%,-1.4%,-10.6%,-2.8%
C[C@H](C(=O)OCO/N=[N+](\[O-])N1CCCC1)c1cccc2ccccc12,x,x,5.4%,x,-28.3%,56.2µM*
CCN1CCC(N(Cc2ccc3c(c2)OCO3)C(=O)Nc2cc(F)ccc2F)CC1,-14.9%,-39.6%[59 µM],40.6%,x,-21.8%,x
O=C(COc1ccc(Cl)cc1)Nc1ccc2nc(SCC(=O)N3CCOCC3)sc2c1,-12.2%,-8.8%[59 µM],14.7%,x,-21.5%,x
N#C/C(=C\c1ccccc1[N+](=O)[O-])C(=O)NC1CCCCC1,u,-50.5%,12.3%,u,-30.3%,89.1µM*
COc1ccc([C@]23Cc4ccccc4C(O2)c2c(cc(C)n(Cc4ccccc4)c2=O)O3)cc1,u,8.7%[2.33 µM],x,x,x,6.8%
SMILES,BAZ2B inh,G9a inh,HP1b binding inh,L3MBTL1 inh,JMJD2A Tudor inh,Sfp inh
O=C1NC2=C(CCc3ccccc32)C(c2ccc(Br)cc2)N1 (stereo not given),-4.0%,35.5µM*,-11.0%,x,-22.9%,-21.7%
COc1cc2c(cc1OC(C)=O)CCCCC2=O,x,x,20.0%,x,10.4%,x
Cc1cccc(C)c1NC(=S)NCCc1ccc(O)c(O)c1,-24.8%,25.1µM*,-7.3%,-9.3%,-21.9%,50.1µM*
CC(C)Oc1ccc(CNC(=O)c2ccc(NC(=O)N3CCSc4ncccc43)cc2)cc1,-12.5%,-37.7%[59 µM],24.0%,x,-21.4%,x
Cc1cnc(CNc2ncncc2-c2ccccc2C)cn1,x,-14.5%[0.501 µM],x,x,x,u
O=C(Nc1nc2cc3c(cc2s1)OCCO3)c1ccc(N2C(=O)CCC2=O)cc1,4.5%,x,45.5%,x,-2.8%,14.1µM*
CCOc1ccc(NC(=O)CN2CCN(C3c4ccccc4-c4ccccc43)CC2)cc1,0.8%,u,8.2%,61.3%,u,17.7%
COc1cccc(C2NC(=O)NC(O)(C(F)(F)F)C2C(=O)c2cccnc2)c1OC (stereo not given),17.8%,50.1µM*,19.5%,0.7%,-22.5%,8.5%
C[C@H](CO)N1C[C@H](C)[C@@H](CN(C)S(C)(=O)=O)Oc2ccc(NC(=O)NC3CCCCC3)cc2C1=O,x,x,33.7%,0.6%,-9.8%,x
COc1ccccc1C(=O)n1nc(-c2ccccc2)nc1NCc1ccc(Cl)cc1,5.1%,4.6%[59 µM],53.5%,x,-5.2%,x
COCc1cc(S(=O)c2ccc(Cl)cc2)nc(C)n1 (stereo not given),4.6%,u,68.1%,-8.5%,8.4%,79.4µM*
O=S(=O)(c1ccc(Cl)cc1)c1nc(-c2cccc(Br)c2)oc1NCc1ccccc1,-26.8%,-36.1%[59 µM],12.0%,x,-24.2%,x
Cc1cc(C=O)sc1[B-](F)(F)F,x,x,23.6%,x,-11.0%,x
COc1ccccc1/C=C(/C(=O)OCC(=O)Nc1ccc(N(C)C)cc1)c1ccccc1,10µM*,10µM*,u,u,u,-4.7%
N#Cc1ccccc1NC(=O)CN1C(=O)NC(Cc2c[nH]c3ccccc23)C1=O (stereo not given),-3.4%,10µM*,24.7%,3.3%,-10.1%,x
CCNc1ncc2nc(-c3ccc(OC)cc3)c(=O)n(C)c2n1,x,6.3%[0.501 µM],x,x,x,-13.8%
Fc1ccc(-c2cc(C(F)(F)F)n3ncnc3n2)cc1,-23.6%,12.6µM*,21.7%,x,u,9.5%
COc1ccccc1/C=C/C(=O)c1cc(Br)ccc1OC(=O)c1ccco1,x,x,-30.3%,x,56.2µM*,x
